Data from the supplement of paper PMC11219838.
Values without a mark were called inactive.

These compounds were tested on Caenorhabditis elegans L1 (N2) (assay: survival and reproduction score of C. elegans L1 (0: 0-10 living worms, 1: 11-20, 2: 21-50, 3: >50, 4: overgrown) (score 0-4); higher = more worms, less nematicidal, active = 1 or less; extreme values may be limits of the assay). Conditions: 60 µM; 6 days; temperature: 20 °C.
How it was run: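 Worm survival and reproduction were recorded as an ordinal score of living worms per well, read under a dissection microscope. Each 96-well well held about 20 synchronized C. elegans N2 L1s with E. coli HB101 in liquid NGM and compound at 60 µM final (0.6% v/v DMSO), sealed and shaken at 200 rpm, 20 °C, for 6 days. Scores ranged from 0 (0–10 worms) to 4 (overgrown, starved) and were the mean of two biological replicates.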

Row | SMILES | survival and reproduction score
1 | Cc1cccc(-c2nc(-c3ccc(Br)cc3)no2)c1 | 0 (active)
2 | Cc1cc(OCc2nc(-c3ccccn3)no2)cc(C)c1Cl | 4
3 | Cc1ccccc1-c1nc(-c2ccccc2Cl)no1 | 0 (active)
4 | c1ccc(-c2noc(CSc3nc4ccccc4[nH]3)n2)cc1 | 4
5 | Cc1nc(CSc2nnc(-c3ccccc3)o2)cs1 | 4
6 | COc1ccc(-c2noc(-c3ccccc3Br)n2)cc1 | 4
7 | COc1ccc(-c2nnc(SCc3c(Cl)cccc3Cl)o2)cc1 | 4
8 | COc1ccc(-c2nnc(SCc3ccc(Cl)cc3Cl)o2)cc1 | 4
9 | Clc1ccccc1OCc1nc(-c2ccc(Br)cc2)no1 | 4
10 | COc1ccc(-c2noc(-c3ccc(Cl)cc3)n2)cc1 | 3
11 | Cc1cccc(-c2noc(COc3cc(C)ccc3C)n2)c1 | 2
12 | COc1nc(C)ccc1-c1noc(-c2ccc(F)cc2)n1 | 4
13 | Cc1cccc(-c2noc(-c3cccc(Cl)c3)n2)c1 | 4
14 | COc1ccc(C(=O)CSc2nnc(-c3cccc4ccccc34)o2)cc1 | 4
15 | O=C(CSc1nnc(-c2ccc(Br)cc2)o1)Nc1nccs1 | 4
16 | Cc1ccccc1-c1noc(-c2ccccc2C(=O)NCc2ccccc2)n1 | 4
17 | Cc1cc(Br)ccc1OCc1nc(-c2ccccn2)no1 | 4
18 | Cc1ccccc1OCc1nc(-c2ccccc2)no1 | 4
19 | CCOc1ccc(-c2nc(-c3ccc(C)cc3)no2)cc1 | 0 (active)

Row | SMILES | survival and reproduction score
20 | COc1cccc(-c2noc(COc3ccccc3C)n2)c1 | 4
21 | O=C(CSc1nnc(-c2ccc(Cl)cc2)o1)Nc1ccccc1C(F)(F)F | 4
22 | Cc1ccccc1CSc1nnc(-c2ccccc2)o1 | 4
23 | c1ccc2c(OCc3nc(-c4ccncc4)no3)cccc2c1 | 4
24 | COc1ccc(-c2nnc(SCC(=O)N3CC(C)CC(C)C3)o2)cc1 (stereo not drawn) | 4
25 | COc1ccccc1-c1nc(-c2ccc(C)cc2)no1 | 4
26 | CC(=O)Nc1ccc(-c2nnc(SCc3ccccc3)o2)cc1 | 4
27 | c1ccc(-c2noc(COc3ccc4c(c3)CCCC4)n2)cc1 | 4
28 | Cc1ccc(-c2noc(-c3ccc(Br)cc3)n2)cc1 | 4
29 | Cc1cccc(-c2noc(-c3ccc(C)cc3Cl)n2)c1 | 4
30 | Cc1ccc(-c2nc(-c3ccccc3Cl)no2)c(Cl)c1 | 4
31 | COC(=O)CSc1nnc(-c2ccc(C(C)(C)C)cc2)o1 | 3.5
32 | Cc1ccc(-c2noc(-c3ccc(C)cc3)n2)cc1 | 0.5 (active)
33 | Cc1ccc(NC(=O)CSc2nnc(-c3ccccc3)o2)cc1F | 4
34 | CC(C)(C)c1ccc(-c2nc(-c3ccncc3)no2)cc1 | 0 (active)
35 | COc1cccc(-c2nc(-c3ccccc3)no2)c1 | 1.5
36 | COc1ccccc1-c1nc(-c2ccc(Cl)cc2Cl)no1 | 4
37 | O=C(CSc1nnc(-c2cccc(Cl)c2)o1)NC1CCCCC1 | 4
38 | O=C(CSc1nnc(-c2ccccc2)o1)Nc1cccc(Br)c1 | 4
